From ChEMBL document CHEMBL2218924, “A broad activity screen in support of a chemogenomic map for kinase signalling research and drug discovery” (Biochem J, 2013)

How the values were obtained:
[1] = target: Tyrosine-protein kinase SYK (Homo sapiens) (UniProt P43405); conditions: at 10 µM
[2] = target: T1, Mitogen-activated protein kinase kinase kinase 7 (Homo sapiens) (UniProt O43318); conditions: at 1 µM
T1 sequence (whole entry): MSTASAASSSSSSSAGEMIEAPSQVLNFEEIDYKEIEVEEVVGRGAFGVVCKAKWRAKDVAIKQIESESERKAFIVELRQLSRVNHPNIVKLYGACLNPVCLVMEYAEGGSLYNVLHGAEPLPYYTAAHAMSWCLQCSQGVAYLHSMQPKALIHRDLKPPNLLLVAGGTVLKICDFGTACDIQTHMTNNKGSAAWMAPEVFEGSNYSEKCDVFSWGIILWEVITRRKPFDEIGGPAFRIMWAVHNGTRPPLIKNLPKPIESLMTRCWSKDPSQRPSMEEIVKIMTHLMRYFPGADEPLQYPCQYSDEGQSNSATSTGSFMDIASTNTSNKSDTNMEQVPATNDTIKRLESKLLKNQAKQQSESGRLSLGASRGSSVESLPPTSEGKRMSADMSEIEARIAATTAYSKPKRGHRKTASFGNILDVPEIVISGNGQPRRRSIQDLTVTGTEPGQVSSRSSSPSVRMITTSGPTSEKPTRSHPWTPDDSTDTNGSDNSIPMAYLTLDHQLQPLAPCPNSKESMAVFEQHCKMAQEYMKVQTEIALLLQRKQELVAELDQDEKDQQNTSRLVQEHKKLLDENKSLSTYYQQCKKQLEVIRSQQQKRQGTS

[3] = target: T1, Mitogen-activated protein kinase kinase kinase 7 (Homo sapiens); conditions: at 10 µM
[4] = target: T2, Serine/threonine-protein kinase TAO1 (Homo sapiens) (UniProt Q7L7X3); conditions: at 1 µM
T2 sequence (whole entry): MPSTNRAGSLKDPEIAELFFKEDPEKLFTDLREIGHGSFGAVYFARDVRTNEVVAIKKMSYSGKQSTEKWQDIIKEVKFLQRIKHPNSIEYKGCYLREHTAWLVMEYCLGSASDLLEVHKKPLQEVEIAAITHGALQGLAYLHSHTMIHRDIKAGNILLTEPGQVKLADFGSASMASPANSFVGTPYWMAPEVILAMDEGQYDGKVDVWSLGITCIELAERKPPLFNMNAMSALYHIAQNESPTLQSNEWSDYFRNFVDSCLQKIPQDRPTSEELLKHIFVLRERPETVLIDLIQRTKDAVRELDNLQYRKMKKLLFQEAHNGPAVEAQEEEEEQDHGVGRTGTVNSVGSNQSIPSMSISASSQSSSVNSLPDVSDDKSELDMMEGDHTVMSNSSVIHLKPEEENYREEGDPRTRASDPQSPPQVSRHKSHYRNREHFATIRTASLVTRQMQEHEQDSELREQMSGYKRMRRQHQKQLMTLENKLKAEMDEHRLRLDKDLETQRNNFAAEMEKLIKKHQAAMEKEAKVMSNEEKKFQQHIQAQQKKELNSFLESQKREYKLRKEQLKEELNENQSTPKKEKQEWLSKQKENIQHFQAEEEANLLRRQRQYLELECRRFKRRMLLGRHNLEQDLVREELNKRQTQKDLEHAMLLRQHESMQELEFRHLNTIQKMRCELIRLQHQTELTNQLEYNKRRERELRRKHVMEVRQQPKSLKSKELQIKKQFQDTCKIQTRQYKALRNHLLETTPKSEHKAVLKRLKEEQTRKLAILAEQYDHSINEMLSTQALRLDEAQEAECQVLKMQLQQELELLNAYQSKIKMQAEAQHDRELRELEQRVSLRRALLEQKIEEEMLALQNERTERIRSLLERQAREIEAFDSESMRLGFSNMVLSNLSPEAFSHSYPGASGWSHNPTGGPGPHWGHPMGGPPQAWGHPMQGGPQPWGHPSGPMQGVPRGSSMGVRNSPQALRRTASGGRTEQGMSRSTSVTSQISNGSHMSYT

[5] = target: T2, Serine/threonine-protein kinase TAO1 (Homo sapiens); conditions: at 10 µM
[6] = target: T3, Serine/threonine-protein kinase TAO2 (Homo sapiens) (UniProt Q9UL54); conditions: at 1 µM
T3 sequence (whole entry): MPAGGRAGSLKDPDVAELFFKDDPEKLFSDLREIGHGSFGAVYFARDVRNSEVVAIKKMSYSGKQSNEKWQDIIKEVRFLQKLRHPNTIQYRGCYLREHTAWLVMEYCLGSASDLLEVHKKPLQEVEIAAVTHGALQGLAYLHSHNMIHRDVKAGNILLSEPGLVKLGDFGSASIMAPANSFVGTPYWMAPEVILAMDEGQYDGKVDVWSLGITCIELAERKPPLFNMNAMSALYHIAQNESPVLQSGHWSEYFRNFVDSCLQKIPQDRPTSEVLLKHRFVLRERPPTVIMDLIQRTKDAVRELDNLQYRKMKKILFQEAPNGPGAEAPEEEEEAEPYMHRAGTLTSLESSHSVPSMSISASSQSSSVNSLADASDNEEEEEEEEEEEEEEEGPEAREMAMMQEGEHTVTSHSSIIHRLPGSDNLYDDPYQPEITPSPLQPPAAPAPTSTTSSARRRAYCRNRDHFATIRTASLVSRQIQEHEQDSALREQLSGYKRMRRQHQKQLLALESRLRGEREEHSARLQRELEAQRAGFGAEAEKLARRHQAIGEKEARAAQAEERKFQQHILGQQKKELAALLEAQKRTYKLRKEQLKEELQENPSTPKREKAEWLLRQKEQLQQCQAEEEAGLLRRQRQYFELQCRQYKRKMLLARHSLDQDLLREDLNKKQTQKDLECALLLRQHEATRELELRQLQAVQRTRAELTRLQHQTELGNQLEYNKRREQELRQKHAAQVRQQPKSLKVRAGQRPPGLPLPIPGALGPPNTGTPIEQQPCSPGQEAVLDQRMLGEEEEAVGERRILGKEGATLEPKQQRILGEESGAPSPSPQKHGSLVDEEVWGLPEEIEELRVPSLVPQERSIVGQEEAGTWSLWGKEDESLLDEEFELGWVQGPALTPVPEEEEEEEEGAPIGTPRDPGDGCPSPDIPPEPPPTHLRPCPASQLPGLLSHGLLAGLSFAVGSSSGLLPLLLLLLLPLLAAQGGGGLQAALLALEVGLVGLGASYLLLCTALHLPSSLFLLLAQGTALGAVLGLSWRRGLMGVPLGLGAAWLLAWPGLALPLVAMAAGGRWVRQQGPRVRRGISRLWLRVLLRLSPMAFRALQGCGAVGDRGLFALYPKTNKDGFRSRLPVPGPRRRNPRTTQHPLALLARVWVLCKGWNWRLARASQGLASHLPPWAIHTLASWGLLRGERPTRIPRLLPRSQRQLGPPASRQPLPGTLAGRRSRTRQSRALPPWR

[7] = target: T3, Serine/threonine-protein kinase TAO2 (Homo sapiens); conditions: at 10 µM
[8] = target: T4, Serine/threonine-protein kinase TAO3 (Homo sapiens) (UniProt Q9H2K8); conditions: at 1 µM
T4 sequence (whole entry): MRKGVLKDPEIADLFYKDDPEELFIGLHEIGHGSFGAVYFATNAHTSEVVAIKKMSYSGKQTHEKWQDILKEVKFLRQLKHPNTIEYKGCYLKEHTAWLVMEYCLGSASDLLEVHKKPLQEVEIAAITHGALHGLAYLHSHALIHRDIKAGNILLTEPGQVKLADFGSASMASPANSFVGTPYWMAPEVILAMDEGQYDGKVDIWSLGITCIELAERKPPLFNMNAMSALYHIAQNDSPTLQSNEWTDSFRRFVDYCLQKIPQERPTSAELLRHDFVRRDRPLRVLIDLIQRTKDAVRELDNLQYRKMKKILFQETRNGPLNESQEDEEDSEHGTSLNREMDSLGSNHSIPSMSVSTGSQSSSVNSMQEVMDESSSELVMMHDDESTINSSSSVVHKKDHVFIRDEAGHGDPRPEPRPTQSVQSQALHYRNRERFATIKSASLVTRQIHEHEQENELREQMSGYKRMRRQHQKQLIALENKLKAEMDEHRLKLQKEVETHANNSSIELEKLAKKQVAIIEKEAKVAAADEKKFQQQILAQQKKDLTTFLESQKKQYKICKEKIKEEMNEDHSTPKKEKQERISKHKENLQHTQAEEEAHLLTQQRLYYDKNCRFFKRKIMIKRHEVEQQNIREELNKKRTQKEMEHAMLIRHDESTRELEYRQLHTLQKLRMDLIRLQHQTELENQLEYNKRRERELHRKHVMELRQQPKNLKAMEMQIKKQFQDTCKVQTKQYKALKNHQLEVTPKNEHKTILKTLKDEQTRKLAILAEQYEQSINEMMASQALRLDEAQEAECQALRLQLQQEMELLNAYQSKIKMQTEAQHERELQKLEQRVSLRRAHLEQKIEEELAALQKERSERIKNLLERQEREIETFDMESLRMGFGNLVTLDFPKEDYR

[9] = target: T4, Serine/threonine-protein kinase TAO3 (Homo sapiens); conditions: at 10 µM
[10] = target: T5, Serine/threonine-protein kinase TBK1 (Homo sapiens) (UniProt Q9UHD2); conditions: at 1 µM
T5 sequence (whole entry): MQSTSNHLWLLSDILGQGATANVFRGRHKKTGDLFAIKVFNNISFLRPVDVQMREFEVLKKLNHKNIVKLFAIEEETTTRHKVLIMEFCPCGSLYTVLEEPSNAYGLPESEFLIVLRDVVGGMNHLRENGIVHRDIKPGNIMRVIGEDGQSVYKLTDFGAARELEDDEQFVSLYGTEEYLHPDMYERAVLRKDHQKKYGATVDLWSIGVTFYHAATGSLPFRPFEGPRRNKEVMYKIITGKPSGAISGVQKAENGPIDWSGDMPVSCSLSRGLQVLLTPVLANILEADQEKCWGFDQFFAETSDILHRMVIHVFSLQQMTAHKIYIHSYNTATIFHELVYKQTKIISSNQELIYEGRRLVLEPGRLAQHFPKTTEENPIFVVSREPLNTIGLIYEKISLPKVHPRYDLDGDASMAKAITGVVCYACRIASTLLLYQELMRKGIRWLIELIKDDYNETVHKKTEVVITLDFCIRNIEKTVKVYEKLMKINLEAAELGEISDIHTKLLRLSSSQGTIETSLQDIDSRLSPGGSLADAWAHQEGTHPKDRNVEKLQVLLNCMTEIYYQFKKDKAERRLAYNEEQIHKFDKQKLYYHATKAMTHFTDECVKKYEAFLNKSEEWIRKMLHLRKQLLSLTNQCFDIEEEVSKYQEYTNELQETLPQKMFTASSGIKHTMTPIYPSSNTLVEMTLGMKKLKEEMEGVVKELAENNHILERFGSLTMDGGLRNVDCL

[11] = target: T5, Serine/threonine-protein kinase TBK1 (Homo sapiens); conditions: at 10 µM
[12] = target: T6, TGF-beta receptor type-1 (Homo sapiens) (UniProt P36897); conditions: at 1 µM
T6 sequence (whole entry): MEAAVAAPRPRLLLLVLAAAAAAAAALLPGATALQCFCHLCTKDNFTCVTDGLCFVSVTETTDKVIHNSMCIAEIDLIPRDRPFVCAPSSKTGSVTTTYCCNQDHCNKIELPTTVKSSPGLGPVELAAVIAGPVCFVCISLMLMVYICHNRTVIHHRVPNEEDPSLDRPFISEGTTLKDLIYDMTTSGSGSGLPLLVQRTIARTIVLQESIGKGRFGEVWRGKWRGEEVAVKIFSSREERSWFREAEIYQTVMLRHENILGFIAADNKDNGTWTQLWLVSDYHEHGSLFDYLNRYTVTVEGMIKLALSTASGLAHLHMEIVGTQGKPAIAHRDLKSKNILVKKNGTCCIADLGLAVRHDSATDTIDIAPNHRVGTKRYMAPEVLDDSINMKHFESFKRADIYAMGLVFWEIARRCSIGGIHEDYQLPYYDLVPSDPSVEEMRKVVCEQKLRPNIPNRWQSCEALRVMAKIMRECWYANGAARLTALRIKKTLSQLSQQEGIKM

[13] = target: T6, TGF-beta receptor type-1 (Homo sapiens); conditions: at 10 µM
[14] = target: Insulin-like growth factor 1 receptor (Homo sapiens) (UniProt P08069); conditions: at 1 µM
[15] = target: Insulin-like growth factor 1 receptor (Homo sapiens) (UniProt P08069); conditions: at 10 µM
[16] = target: Insulin receptor (Homo sapiens) (UniProt P06213); conditions: at 1 µM
Sequence of Insulin receptor (Homo sapiens) (P06213 28-758 limits assumed): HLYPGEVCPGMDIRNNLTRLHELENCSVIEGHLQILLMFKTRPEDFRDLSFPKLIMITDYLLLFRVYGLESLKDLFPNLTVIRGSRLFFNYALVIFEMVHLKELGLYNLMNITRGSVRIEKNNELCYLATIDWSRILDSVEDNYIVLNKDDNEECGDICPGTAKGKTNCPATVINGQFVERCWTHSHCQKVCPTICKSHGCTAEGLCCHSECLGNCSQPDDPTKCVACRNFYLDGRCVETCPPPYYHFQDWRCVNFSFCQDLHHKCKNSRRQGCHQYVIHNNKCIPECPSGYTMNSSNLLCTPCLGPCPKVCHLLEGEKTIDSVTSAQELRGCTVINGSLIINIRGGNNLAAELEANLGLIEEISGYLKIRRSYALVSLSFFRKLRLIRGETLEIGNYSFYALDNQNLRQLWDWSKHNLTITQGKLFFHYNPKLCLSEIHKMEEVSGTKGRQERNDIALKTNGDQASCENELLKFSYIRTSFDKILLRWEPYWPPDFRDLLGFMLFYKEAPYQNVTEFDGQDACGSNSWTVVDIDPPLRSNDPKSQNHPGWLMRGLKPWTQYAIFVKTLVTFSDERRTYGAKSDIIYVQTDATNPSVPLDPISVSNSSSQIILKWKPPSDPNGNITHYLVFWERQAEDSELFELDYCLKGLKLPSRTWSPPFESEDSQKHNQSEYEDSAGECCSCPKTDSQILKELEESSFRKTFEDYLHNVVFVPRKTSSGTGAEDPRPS
Sequence of Insulin receptor (Homo sapiens) (P06213 763-1382 limits assumed): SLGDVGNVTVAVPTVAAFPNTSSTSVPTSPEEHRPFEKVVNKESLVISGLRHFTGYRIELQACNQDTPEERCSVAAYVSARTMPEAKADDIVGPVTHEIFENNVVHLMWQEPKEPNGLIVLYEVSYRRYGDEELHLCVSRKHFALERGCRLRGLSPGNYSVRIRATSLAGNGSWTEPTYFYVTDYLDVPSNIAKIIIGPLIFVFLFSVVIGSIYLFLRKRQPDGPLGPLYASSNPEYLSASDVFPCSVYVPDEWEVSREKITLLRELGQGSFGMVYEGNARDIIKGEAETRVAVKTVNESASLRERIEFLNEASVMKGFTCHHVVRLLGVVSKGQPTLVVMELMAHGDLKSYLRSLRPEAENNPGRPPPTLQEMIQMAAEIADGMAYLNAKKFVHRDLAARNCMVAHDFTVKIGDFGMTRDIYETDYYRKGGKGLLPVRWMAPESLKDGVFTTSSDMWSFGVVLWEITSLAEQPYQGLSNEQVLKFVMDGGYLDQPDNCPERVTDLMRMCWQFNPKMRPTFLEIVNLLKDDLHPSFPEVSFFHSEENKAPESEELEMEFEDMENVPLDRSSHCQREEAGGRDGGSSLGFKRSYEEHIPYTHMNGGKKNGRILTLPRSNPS

Sequence of Insulin-like growth factor 1 receptor (Homo sapiens) (P08069 31-736 limits assumed): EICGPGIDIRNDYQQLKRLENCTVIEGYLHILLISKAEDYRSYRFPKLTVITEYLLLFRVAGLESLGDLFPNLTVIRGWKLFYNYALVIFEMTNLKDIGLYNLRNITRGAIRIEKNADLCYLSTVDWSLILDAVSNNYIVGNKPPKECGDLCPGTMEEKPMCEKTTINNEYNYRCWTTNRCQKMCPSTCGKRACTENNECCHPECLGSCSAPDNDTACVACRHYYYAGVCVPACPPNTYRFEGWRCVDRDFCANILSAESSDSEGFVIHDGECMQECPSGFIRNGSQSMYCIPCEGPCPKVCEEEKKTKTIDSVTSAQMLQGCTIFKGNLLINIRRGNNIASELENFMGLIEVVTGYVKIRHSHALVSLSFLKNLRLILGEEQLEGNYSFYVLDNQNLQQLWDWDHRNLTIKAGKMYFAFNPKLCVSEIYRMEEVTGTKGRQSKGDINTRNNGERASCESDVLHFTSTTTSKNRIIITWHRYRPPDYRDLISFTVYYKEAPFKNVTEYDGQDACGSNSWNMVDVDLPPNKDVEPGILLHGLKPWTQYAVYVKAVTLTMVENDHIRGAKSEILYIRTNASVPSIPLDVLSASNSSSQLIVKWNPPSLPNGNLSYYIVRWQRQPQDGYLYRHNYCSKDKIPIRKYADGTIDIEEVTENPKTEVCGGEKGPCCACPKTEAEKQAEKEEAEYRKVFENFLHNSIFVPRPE
Sequence of Insulin-like growth factor 1 receptor (Homo sapiens) (P08069 741-1367 limits assumed): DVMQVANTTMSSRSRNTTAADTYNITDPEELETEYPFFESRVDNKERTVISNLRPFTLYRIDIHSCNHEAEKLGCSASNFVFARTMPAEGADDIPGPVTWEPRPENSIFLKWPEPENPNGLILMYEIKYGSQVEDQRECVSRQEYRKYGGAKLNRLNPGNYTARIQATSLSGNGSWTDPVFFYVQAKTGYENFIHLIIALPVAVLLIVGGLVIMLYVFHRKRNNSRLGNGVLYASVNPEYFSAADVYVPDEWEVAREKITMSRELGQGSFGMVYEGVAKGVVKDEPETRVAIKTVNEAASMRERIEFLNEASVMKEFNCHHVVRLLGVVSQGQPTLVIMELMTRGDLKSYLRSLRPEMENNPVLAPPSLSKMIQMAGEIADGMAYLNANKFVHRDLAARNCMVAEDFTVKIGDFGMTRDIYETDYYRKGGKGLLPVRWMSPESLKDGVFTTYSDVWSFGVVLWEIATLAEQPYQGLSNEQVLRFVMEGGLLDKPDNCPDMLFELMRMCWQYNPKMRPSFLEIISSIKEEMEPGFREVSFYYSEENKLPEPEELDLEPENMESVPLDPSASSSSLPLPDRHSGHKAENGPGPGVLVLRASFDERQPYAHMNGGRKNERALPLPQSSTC

## COc1cc2nccc(Oc3ccc(NC(=S)NC(=O)c4ccccc4C)cc3)c2cc1OC
[1]
  residual activity: 65%
[2]
  residual activity: 87%
[3]
  residual activity: 87%
[4]
  residual activity: 91%
[5]
  residual activity: 71%
[6]
  residual activity: 89%
[7]
  residual activity: 75%
[8]
  residual activity: 78%
[9]
  residual activity: 67%
[10]
  residual activity: 57%
[11]
  residual activity: 48%
[12]
  residual activity: 78%
[13]
  residual activity: 77%
[14]
  residual activity: 87%
[15]
  residual activity: 73%
[16]
  residual activity: 92%
